The target of assay [1] is Phospholipid hydroperoxide glutathione peroxidase GPX4 (Homo sapiens) (UniProt P36969). Briefly: Primary qHTS Assay for Inhibitors of Recombinant Selenoprotein Glutathione Peroxidase 4 (GPX4) (AID 1845192). Note: series mostly up to about 50 µM; % is set by controls: 0 for no effect and ±100 for the full control effect; nearly all actives have a fitted effect of over 65% in size. The essentials:
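GR-coupled assay: recombinant GPX4 preincubated 30 min with compound at room temperature; final 200 nM GPX4, 1 mM GSH, 0.5 mM cumene hydroperoxide, 0.5 mM NADPH, 100 nM GR, 0.01% BSA, pH 7.5 Tris. NADPH fluorescence (340/450 nm) read at 0 and 15 min.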
For orientation: Quantitative high-throughput screening tests each substance at several concentrations.

The target in assay [2] is Luciferin 4-monooxygenase (Photinus pyralis) (UniProt P08659). The assay is described as follows: Primary firefly luciferase (FLuc) qHTS assay for identification of artifact compounds. (AID 1845220).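 For activity change, negative = inhibition: series mostly up to about 54 µM; plate controls were DMSO vehicle for no effect and no enzyme for full effect.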 Note: nearly all actives have a fitted effect of over 60% in size. In a few lines: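 Titrated compounds were incubated 15 min at RT, protected from light, with luciferin and ATP at 10 uM; reaction started with 10 nM FLuc, luminescence imaged at 5 min, and concentration-response fitted by Hill equation.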

Assay [3] can be described thus: Primary fluorescence-based thiol-reactive (MSTI) qHTS assay for identification of artifact compounds. (AID 1845221).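 For activity change, negative = thiol reactive: series mostly up to about 54 µM; thiol-reactive compounds lower the probe fluorescence signal.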 Note: nearly all actives have a fitted effect of over 65% in size. Note: potency is the fitted concentration of half-maximal effect. In a few lines: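 Reactivity toward the thiol probe MSTI (4 uM) is scored by fluorescence at Ex/Em 525/598 nm after 1 h at room temperature. Acetyl-MSTI and MSTI define the activity scale.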
A short description of assay [4]: Primary redox qHTS assay for identification of artifact compounds. (AID 1845223).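 For redox activity (% of DA3003): 0% = DMSO and 100% = reference compound.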 Note: potency is the fitted concentration of half-maximal effect. The essentials: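 Amplex Red (25 uM) and HRP (250 mU/mL) in HBSS, with compounds for 15 min, then 250 uM DTT for 30 min, room temperature, dark. Fluorescence 525/598 nm read; normalized to DMSO and 10 uM DA3003; Hill fit.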
Assay [5] concerns Nanoluciferase (engineered Oplophorus gracilirostris luciferase). Briefly: Primary Nanoluciferase (NLuc) qHTS assay for identification of artifact compounds. (AID 1845222).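 Note: NLuc secreted into diluted conditioned medium of S16 cells; series mostly up to about 54 µM; 0% = DMSO and -100% = no enzyme.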 The essentials: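 qHTS format, against NLuc in S16 cell-conditioned medium. Nano-Glo substrate 1:100 was added after 15 min at room temperature. Luminescence was taken after a further 5 min.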

Values without a mark were called inactive. Inconclusive results are not listed. The source made the active and inactive calls. Calls come from the whole dose curve; as a rule, active = well fitted curve in the direction sought with a large enough effect; inconclusive = small, poorly fitted or top-dose-only effect, or another doubt; inactive = no such curve, though single readings can be large; an effect the other way counts as inactive or inconclusive.

Chain of Phospholipid hydroperoxide glutathione peroxidase GPX4 (Homo sapiens) (P36969 whole entry, looked up): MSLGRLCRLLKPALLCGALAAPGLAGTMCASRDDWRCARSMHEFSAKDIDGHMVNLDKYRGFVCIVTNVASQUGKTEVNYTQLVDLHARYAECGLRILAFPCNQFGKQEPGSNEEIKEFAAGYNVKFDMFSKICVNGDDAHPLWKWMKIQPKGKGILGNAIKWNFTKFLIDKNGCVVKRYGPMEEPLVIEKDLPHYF

With `CCn1c(N)c(C(=O)NC)c(=O)c2ccc(C#CC(C)(O)COC)nc21` (stereo unspecified), the Potency entry in assay [1], in assay [2], in assay [3] and in assay [4] was “inactive” each time.
In the case of `CO[C@H]1O[C@@H]2O[C@@]3(C)CCC4[C@H](C)CCC([C@H]1C)[C@]42OO3` (stereo partly specified), the Potency entry in assay [1], in assay [2], in assay [3], in assay [5] and in assay [4] was “inactive” each time.
With `CC(C)(Cc1nc(-c2ccc(O)cn2)no1)C(=O)NC1=C(C(=O)O)CCCC1`, the Potency result in assay [1], in assay [2], in assay [3] and in assay [4] was “inactive” each time.
As to `C[C@@H]1O[C@@H](O[C@H]2[C@@H](OC(=O)[C@]34CCC(C)(C)CC3C3=CCC5[C@@]6(C)C[C@H](O)[C@H](O[C@@H]7O[C@H](CO)[C@@H](O)[C@H](O)[C@H]7O[C@@H]7OC[C@@H](O)[C@H](O)[C@H]7O)[C@@](C)(C(=O)O)C6CC[C@@]5(C)[C@]3(C)CC4)OC[C@H](O)[C@@H]2O)[C@H](O)[C@H](O)[C@H]1O[C@@H]1OC[C@@H](O)[C@H](O)[C@H]1O` (stereo partly specified), the activity change, negative = inhibition in assay [1] was 1.61% [at 9.73 µM]. Moreover, the outcome in assay [2] was “inactive [at 11.6 µM]”. Besides, the activity change, negative = thiol reactive in assay [3] was 151% [at 11.5 µM]. For the same compound, in assay [5], the activity, negative = inhibition is 3.4% [at 11.6 µM]. Besides, the redox activity (% of DA3003) in assay [4] was 18.4% [at 11.5 µM].
Turning to `CN1CCC(NC(=O)c2cc(-c3c(O)cc(O)cc3Oc3ccc([N+](=O)[O-])cc3)on2)CC1`, the Potency result in assay [1], in assay [2] and in assay [5] was “inactive” each time.
Take `Cc1cccc(-c2[nH]ncc2-c2ccnc3ccccc23)n1`: the Potency entry in assay [1], in assay [2], in assay [3] and in assay [4] was “inactive” in each case.
As for `C/C=C/C=C/C(=O)O[C@@H]1C=C2COC(=O)[C@]2(O)[C@@]2(C)CCCC(C)(C)[C@H]12`, the Potency result in assay [1], in assay [2], in assay [3], in assay [5] and in assay [4] was “inactive” throughout.
Take `O=C(O)CSc1cc(NS(=O)(=O)c2ccc(Br)cc2)c2ccccc2c1O`: the Potency entry in assay [1] and in assay [2] was “inactive” in each case. The Potency in assay [3] was 0.474 µM (active); in assay [4], 5.32 µM (active).
For `CC(C)C[C@@H]1NC(=O)[C@@H]2C[C@@]34C[C@@H]5[C@@]6(C)CCCC(C)(C)C6CC[C@@]5(C)N(c5ccccc53)[C@H]4N2C1=O` (stereo partly specified), the Potency entry in assay [1], in assay [2], in assay [3], in assay [5] and in assay [4] was “inactive” each time.
Turning to `C/C=C(\C)C(=O)O[C@H]1C=CC(=O)O[C@H]1/C=C/[C@@H](O)[C@H](C)O`, the Potency entry in assay [1], in assay [2], in assay [3], in assay [5] and in assay [4] was “inactive” each time.
Consider `CNc1ccc([N+](=O)[O-])c(Nc2ccc3[nH]ncc3c2)n1`, for which the Potency entry in assay [1], in assay [2], in assay [5] and in assay [4] was “inactive” each time. In addition, the Potency in assay [3] is 4.74 µM (active).
On to `Cc1nc(NC(=O)N2CCCC2C(N)=O)sc1-c1ccnc(C(C)(C)C(F)(F)F)c1` (stereo unspecified), for which the Potency result in assay [1], in assay [2], in assay [3], in assay [5] and in assay [4] was “inactive” throughout.
Take `O=c1[nH]c2ccccc2n1CCN1CCN(c2cccc(C(F)(F)F)c2)CC1`: the Potency entry in assay [1], in assay [2], in assay [3], in assay [5] and in assay [4] was “inactive” throughout.
Turning to `O=c1cc(OCc2ccc(F)cc2)ccn1-c1ccc(OCCN2CCCC2)cc1`, the Potency result in assay [1], in assay [2], in assay [3], in assay [5] and in assay [4] was “inactive” throughout.
As to `Cc1cc(OCCCS(C)(=O)=O)cc(C)c1-c1cccc(COc2ccc3c(c2)OCC3CC(=O)O)c1` (stereo unspecified), the Potency entry in assay [1], in assay [2], in assay [3], in assay [5] and in assay [4] was “inactive” in each case.
With `CC(NCCCc1cccc(C(F)(F)F)c1)c1cccc2ccccc12` (stereo unspecified), the Potency entry in assay [1], in assay [2], in assay [3], in assay [5] and in assay [4] was “inactive” throughout.
As for `O=C(NCc1cccs1)c1cc2nc(-c3ccco3)cc(C(F)(F)Cl)n2n1`, the Potency result in assay [1], in assay [2] and in assay [5] was “inactive” throughout.
As for `CC(=O)OC[C@]12[C@H](OC(C)=O)[C@H](OC(=O)c3ccccc3)[C@@H]3[C@@H](OC(C)=O)[C@]1(OC3(C)C)[C@H](C)C[C@H](OC(C)=O)[C@@H]2OC(=O)c1ccccc1`, the Potency result in assay [1], in assay [2], in assay [3], in assay [5] and in assay [4] was “inactive” each time.
Consider `COc1cc(CCc2cc(NC(=O)c3ccc(N4CC(C)NC(C)C4)cc3)n[nH]2)cc(OC)c1` (stereo unspecified), for which the Potency entry in assay [1], in assay [2], in assay [3] and in assay [4] was “inactive” in each case.
Consider `CC[C@H]1OC(=O)[C@H](C)[C@@H](O[C@H]2C[C@@](C)(OC)[C@@H](O)[C@H](C)O2)[C@H](C)[C@@H](O[C@H]2O[C@H](C)C[C@H](N(C)C)[C@H]2O)[C@](C)(O)C[C@@H](C)C(=O)[C@H](C)[C@@H](O)[C@]1(C)O`, for which the Potency result in assay [1], in assay [2], in assay [3], in assay [5] and in assay [4] was “inactive” throughout.

The record behind these values is PubChem BioAssay (NCATS).
